MmCpn inh – blocks the Methanococcus maripaludis chaperonin Mm-Cpn; purified Mm-Cpn ATPase, ADP Transcreener TR-FRET; Potency, µM (highest dose often 76.9 µM), for inactives: top-dose activity, negative = inhibition, hits mostly inhibitors; 0.031% of 330,000 active; AID 504842; further: potency means the concentration at half of the fitted maximal effect; nearly all actives have a fitted effect of over 80% in size
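Purified archaeal Mm-CPN (25nM final) preincubated 10 min at 37degC with compound, then 10uM ATP for 30 min at 37degC; ADP measured by HTRF Transcreener TR-FRET; buffer 30 mM TRIS pH 7.4, 100mM KCl, 5mM MgCl2, 1mM DTT.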
G9a block – blocks human histone lysine methyltransferase G9a; G9a H3K9 monomethylation, AlphaScreen, 2 h; Potency, µM (series often up to 102 µM), for the others: top-dose activity, negative = inhibition, usual class: inhibitors; 8.8% of 350,000 active; AID 504332; further: potency means the concentration at half of the fitted maximal effect; nearly all actives have a fitted effect of over 75% in size
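Quantitative HTS format: methyltransferase activity on a biotin-tagged H3K9 peptide is measured by AlphaScreen, using a rabbit anti-monomethyl-H3K9 antibody with streptavidin donor and anti-IgG acceptor beads. Final levels are 20 nM enzyme, 500 nM peptide, 20 uM SAM; 2 h RT.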
Sfp inh – inhibitors of Bacillus subtilis Sfp phosphopantetheinyl transferase. Biochemical Sfp PPTase activity, qHTS. 3.5% of 310,000 active. Potency, µM, for the others: largest response in the series, negative = inhibition, most hits filed as inhibitors. AID 1490;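 further: the enzyme is Sfp with the accession as filed and its product quenches rhodamine fluorescence; potency means the concentration at half of the fitted maximal effect; 0% = enzyme reaction without inhibitor and -100% = no enzyme wells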
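After 15 min at room temperature with compound, 15 nM Sfp received 5 uM rhodamine-CoA plus 12.5 uM BHQ-2-ybbR (50 mM Hepes pH 7.6, 10 mM MgCl2). Rate came from the fluorescence difference over 30 min, ex 525/em 598 nm.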
CCT chaperon mod – changes cytosolic chaperonin activity | purified chaperonin ATPase assay, HTRF ADP detection, 30 min | activity change, % (test concentration not listed), hits read low | 0.3% of 360,000 active | AID 651819; in the data active means activity change below about -30%
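ATPase activity: ADP formed was measured by HTRF Transcreener (665/615 nm ratio) after 30 min at 37 deg C with 10 uM ATP. Compounds screened at one 76 uM concentration against 40 or 20 nM TRiC in Tris pH 7.4/KCl/MgCl2/DTT buffer.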
VDR inh – blocks the human vitamin D receptor. P11473. Potency, µM, for the others: max response, negative = inhibition, most hits filed as inhibitors. VDR-SRC2-3 peptide fluorescence polarization, 2 h. AID 504847. 0.93% of 400,000 active; further: potency means the concentration at half of the fitted maximal effect
Target sequence (P11473 whole entry, looked up): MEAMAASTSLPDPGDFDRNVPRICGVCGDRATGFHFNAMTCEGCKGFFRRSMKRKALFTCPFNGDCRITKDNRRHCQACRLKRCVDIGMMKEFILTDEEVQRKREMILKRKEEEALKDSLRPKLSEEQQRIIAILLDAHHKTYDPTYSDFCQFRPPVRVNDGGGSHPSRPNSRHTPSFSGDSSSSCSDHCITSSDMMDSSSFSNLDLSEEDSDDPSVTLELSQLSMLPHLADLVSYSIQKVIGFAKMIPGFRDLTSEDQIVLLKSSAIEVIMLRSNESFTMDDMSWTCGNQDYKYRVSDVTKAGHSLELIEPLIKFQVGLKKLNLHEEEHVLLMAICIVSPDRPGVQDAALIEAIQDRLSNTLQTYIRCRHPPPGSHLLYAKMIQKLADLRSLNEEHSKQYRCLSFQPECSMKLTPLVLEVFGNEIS
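Fluorescence polarization assay measuring small-molecule disruption of VDR binding to the coregulator peptide SRC2-3. Compounds were pin-transferred (23 nl) into the reagent mix and incubated 2 h at room temperature before reading.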
PLK1 PBD block – inhibitors of human PLK1 polo-box domain binding; 2.8% of 360,000 active; Potency, µM, inactives show max response, negative = inhibition, hits mostly inhibitors; Plk1 PBD binding of FITC phosphopeptide, fluorescence polarization; P53350; further: potency means the concentration at half of the fitted maximal effect; series mostly up to about 57 µM; nearly all actives have a fitted effect of over 65% in size
* marks the source's active call; other numbers are inactive results; ! = a repeat was not active; [ ] = remark or other dose. Rows were chosen to be rich in hits. Some 10% of all compounds tested hit in one or more screens of this group. Unless noted, the call rests on the fitted dose curve; in most records, active means well fitted curve in the direction sought with a large enough effect; inconclusive means small, poorly fitted or top-dose-only effect, or another doubt; inactive means no such curve, though single readings can be large; an effect the other way counts as inactive or inconclusive. Unless noted, on the % scale 0 is the no-effect control and ±100 the full control effect.

O=C(CSc1nc2ccccc2s1)Nc1ccc(Cl)c(C(=O)O)c1 was read as MmCpn inh 1%, G9a block 2.8µM*, Sfp inh 22µM*, CCT chaperon mod -2, VDR inh 2% and PLK1 PBD block 8.4µM*.
O=C(c1ccc([N+](=O)[O-])cc1)N1CCN(c2cccc3[nH]ccc23)CC1 was read as MmCpn inh -1%, G9a block 50µM*, Sfp inh -3%, CCT chaperon mod 2, VDR inh -5% and PLK1 PBD block -5%.
Screening COc1ccc(/C=N/Nc2ncc(C(F)(F)F)cc2Cl)c(OC)c1OC returned MmCpn inh 1%, G9a block 16%[59 µM], Sfp inh 15%, CCT chaperon mod 0, VDR inh 1% and PLK1 PBD block -1%.
For CCOc1ccccc1Nc1nc(-c2cccnc2)cs1 the results were MmCpn inh 1%, G9a block -15%[59 µM], Sfp inh -4%, CCT chaperon mod -11, VDR inh -3% and PLK1 PBD block -10%.
For CC1(C)CC(=O)C(=CN2CCOCC2)C(=O)C1 the results were MmCpn inh 0%, G9a block 35µM*, Sfp inh -30%, CCT chaperon mod -11, VDR inh 0% and PLK1 PBD block -17%.
Screening Cc1ccc(NC(=O)c2cc(C)on2)cc1 returned MmCpn inh 1%, G9a block inconclusive, Sfp inh 6%, CCT chaperon mod -2, VDR inh -7% and PLK1 PBD block -9%.
COc1ccc(CNc2ccc(Br)cc2)cc1 was read as MmCpn inh 2%, G9a block 129%, Sfp inh 56µM*, CCT chaperon mod 1, VDR inh 3% and PLK1 PBD block 5%.
`COc1ccc(N2CCN(S(=O)(=O)CCNC(=O)Cc3ccc(Cl)cc3)CC2)cc1` gave G9a block -4%[59 µM] and VDR inh 14%.
`C=Cc1ccc(Cn2c(C(=O)O)c(CNCCc3ccccc3)c3ccc(C)cc32)cc1` gave G9a block -39%[59 µM] and VDR inh 15%.
`COC(=O)C1=C(C)NC(=O)/C1=C\c1cc(C)n(-c2cccc(C)c2)c1C` gave MmCpn inh 1%, G9a block -2%[12.7 µM], Sfp inh inconclusive, CCT chaperon mod -1, VDR inh 1% and PLK1 PBD block -4%.
Screening Cc1c(C(=O)Nc2ccc(Br)cc2F)sc2ncnc(N(C)C3CCCCC3)c12 returned G9a block 4%[59 µM] and VDR inh 1%.
O=C(O)COCc1nc2ccccc2[nH]1 was read as MmCpn inh 0%, G9a block 79µM*, Sfp inh 11%, CCT chaperon mod 0, VDR inh -9% and PLK1 PBD block 1%.
`COc1ccc2c(c1)CC(C(=O)NCCN1CCN(c3cccc(Cl)c3)CC1)CO2` (configuration not stated) gave G9a block inconclusive and VDR inh 3%.
Screening COc1ccc(C(=O)Nc2ccc(N3CCCC3)cc2)cc1 returned MmCpn inh 0%, G9a block 1.6µM*, Sfp inh 79µM*, CCT chaperon mod -1, VDR inh -7% and PLK1 PBD block inconclusive.
`Cn1cc(C(c2ccccc2)c2ccc(Cl)s2)c2ccccc21` (configuration not stated) gave G9a block 12%[59 µM] and VDR inh -15%.
For COc1ccc(C(=O)Nc2ccc(S(=O)(=O)N3CCN(C)CC3)cc2)cc1[N+](=O)[O-] the results were MmCpn inh -8%, G9a block 1%[59 µM], Sfp inh 11%, CCT chaperon mod -10, VDR inh -6% and PLK1 PBD block 2%.
Screening CCOc1ccc(NC(=O)Cn2c(=O)n(Cc3ccccc3)c(=O)c3sc4ccccc4c32)cc1 returned G9a block -1%[59 µM] and VDR inh -7%.
Screening CCOc1ccccc1/C=N/NC(=O)c1cccc(S(=O)(=O)N2CCOCC2)c1 returned MmCpn inh 1%, G9a block 5%, Sfp inh -8%, CCT chaperon mod -1, VDR inh 85% and PLK1 PBD block -10%.
`COc1cc(OC)c(-c2c3cc(O)c(=O)cc-3oc3cc(O)c(O)cc23)cc1OC` gave MmCpn inh -11%, G9a block 10µM*, Sfp inh 16µM*, CCT chaperon mod -1, VDR inh -15% and PLK1 PBD block -57%.
For Cc1cc(NC(=O)C(C)C)ncc1NC(=O)c1ccccn1 the results were MmCpn inh -9%, G9a block 18µM*, Sfp inh 79µM*, CCT chaperon mod 0, VDR inh -17% and PLK1 PBD block 27µM*.
`COc1cc(OC)cc(OCC(O)Cn2ccnc2)c1` (configuration not stated) gave MmCpn inh 3%, G9a block 11%, Sfp inh 8%, CCT chaperon mod -15, VDR inh 7% and PLK1 PBD block -4%.
Screening N#Cc1c([N+](=O)[O-])cc([N+](=O)[O-])cc1S(=O)(=O)Cc1ccccc1 returned MmCpn inh 1%, G9a block inconclusive, CCT chaperon mod -2, VDR inh 40µM* and PLK1 PBD block 1.1µM*.
Screening Cc1ccc(S(=O)(=O)Nc2cc(C(C(=O)OC(C)C)C(=O)C(F)(F)F)c(O)c3ccccc23)c(C)c1 (configuration not stated) returned MmCpn inh -1%, G9a block 40µM*, Sfp inh 56µM*, CCT chaperon mod 0, VDR inh -6% and PLK1 PBD block -19%.
For Cc1nn2c(nc1=O)NNC2(C)C(C)(C)C (configuration not stated) the results were MmCpn inh 1%, G9a block 25%, Sfp inh 35µM*, CCT chaperon mod -2, VDR inh 11% and PLK1 PBD block -13%.
For CCCOC(=O)c1ccc(Nc2nc3ccccc3nc2-n2nc(C)cc2C)cc1 the results were G9a block 15%[59 µM] and VDR inh 7%.
Screening CCCCN(C)C(=O)Cn1c(SCC(=O)Nc2ccc(C)c(C)c2)nc2ccccc21 returned G9a block 15%[59 µM] and VDR inh -12%.
For Cc1ccccc1NC(=O)CSc1nc2c(c(=O)n(C)c(=O)n2C)n1C the results were MmCpn inh 1%, G9a block 71µM*, Sfp inh 15%, CCT chaperon mod -2, VDR inh -11% and PLK1 PBD block 1%.
For Cc1cccc(Nc2nnc(SCC(=O)Nc3cccc(S(=O)(=O)N4CCCCC4)c3)s2)c1 the results were MmCpn inh -10%, G9a block 3.5µM*, Sfp inh 9%, CCT chaperon mod 2, VDR inh 8% and PLK1 PBD block inconclusive.
